About 83,000 compounds went through this panel and 20% of them were active in at least one assay; those are over-represented in the sample as a whole.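 A percent growth of 40 corresponds to 60% growth inhibition; 0 means no net growth; -100 means all cells died. Active threshold: below 10.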 The source made the active and inactive calls.
Assays:
Experiment in all cases: NCI-60 one-dose screen, 48 h (100 = growth as untreated, 0 = no growth, -100 = all killed)
Conditions in all cases: 10 µM
[1] = tested on: DU-145 prostate
[2] = tested on: K-562 leukemia
[3] = tested on: MALME-3M melanoma
[4] = tested on: MDA-MB-231 breast
[5] = tested on: RXF 393 renal
[6] = tested on: SF-268 CNS
[7] = tested on: SF-295 CNS
[8] = tested on: SF-539 CNS
[9] = tested on: UACC-257 melanoma
[10] = tested on: M14 melanoma
[11] = tested on: HCT-15 colon
[12] = tested on: HT29 colon
[13] = tested on: SNB-75 CNS
[14] = tested on: SNB-19 CNS
[15] = tested on: U251 CNS
[16] = tested on: PC-3 prostate
[17] = tested on: SK-MEL-5 melanoma
[18] = tested on: UACC-62 melanoma
[19] = tested on: LOX IMVI melanoma
[20] = tested on: SK-MEL-28 melanoma

Measured: growth

O=[N+]([O-])c1cc(Cl)cc(Cl)c1O
inactive: [1] 105% | [2] 109% | [3] 97.1% | [4] 110% | [5] 104% | [6] 100% | [7] 97.3% | [8] 89.7% | [9] 104% | [10] 96.9% | [11] 101% | [12] 97.7% | [13] 90.8% | [14] 103% | [15] 104% | [16] 103% | [17] 101% | [18] 103% | [19] 92.6%

CCn1c(SC/C(=N/O)c2ccccc2)nnc1-c1ccccc1
inactive: [1] 107% | [2] 86% | [3] 98.6% | [4] 94.6% | [5] 117% | [6] 108% | [7] 109% | [8] 93.7% | [9] 104% | [10] 109% | [11] 101% | [12] 104% | [13] 87.8% | [14] 98.9% | [15] 102% | [16] 81.2% | [17] 100% | [18] 86.2% | [19] 104% | [20] 106%

O=C(CCC(C(=O)c1ccccc1)c1ccccc1)c1ccccc1 (configuration not stated)
inactive: [1] 86.4% | [2] 18.7% | [3] 43.4% | [4] 77.9% | [5] 78% | [6] 85% | [7] 36.9% | [8] 99.9% | [9] 90.5% | [10] 52.2% | [11] 45.8% | [12] 34.1% | [13] 79.9% | [14] 89.8% | [15] 90.4% | [16] 55.5% | [17] 82.5% | [18] 63% | [19] 91.9% | [20] 80.5%

O=C(CCCCC(=O)Oc1c(Cl)cc(Cl)cc1[N+](=O)[O-])Oc1c(Cl)cc(Cl)cc1[N+](=O)[O-]
inactive: [1] 106% | [2] 85.9% | [3] 98.8% | [4] 106% | [5] 120% | [6] 96.3% | [7] 97.2% | [8] 100% | [9] 99.5% | [10] 103% | [11] 100% | [12] 103% | [13] 93.9% | [14] 105% | [15] 98% | [16] 104% | [17] 102% | [18] 102% | [19] 92% | [20] 111%

Nc1ccc(CC[C@H]2CCC/C=C/[C@@H]3C[C@H](O)C[C@H]3[C@H](O)/C=C/C(=O)O2)cc1
inactive: [1] 16.2% | [2] 11.4% | [6] 10.2% | [7] 13% | [8] 25.3% | [13] 32.3% | [14] 29.5% | [15] 15.8% | [16] 12.9% | [18] 11.7%
active: [3] -14% | [4] -80.5% | [5] -36.3% | [9] 4.74% | [10] 3.35% | [11] 6.58% | [12] -39.8% | [17] -84.9% | [19] -74.4%

CC(=O)Nc1ccc(CC[C@H]2CCC/C=C/[C@@H]3C[C@H](O)C[C@H]3[C@H](O)/C=C/C(=O)O2)cc1
active: [3] -7.38% | [4] -88.4% | [5] -32.1% | [9] -3.78% | [10] 9.87% | [11] 9.69% | [12] -26.2% | [17] -88.6% | [19] -64.9% | [20] 6.75%
inactive: [1] 22.9% | [2] 15.3% | [6] 13.8% | [7] 16.9% | [8] 25.3% | [13] 30.3% | [14] 25.9% | [15] 15.2% | [16] 18.9% | [18] 18.7%

O=C1/C(=C/c2ccc([N+](=O)[O-])s2)Oc2cc(Cl)ccc21
inactive: [1] 32.2% | [7] 52.1% | [9] 31.7% | [13] 58.8% | [17] 17.6%
active: [2] -8.29% | [3] -49.5% | [4] -71.7% | [5] -49.6% | [6] -59.4% | [8] -10.9% | [10] 2.51% | [11] 0.579% | [12] -4.42% | [14] 2.32% | [15] -58% | [16] -73% | [18] -37.7% | [19] -78.4% | [20] -29.2%

COc1cc2cc(Oc3ccc(NC(=O)c4ccc(Cl)c(C(F)(F)F)c4)cc3)c(C)nc2cc1OC
active: [7] 7.81% | [15] 2.03% | [16] 4.32%
inactive: [1] 43% | [2] 14.8% | [3] 37.2% | [4] 48.3% | [5] 50.8% | [6] 56.1% | [8] 57.3% | [9] 36.8% | [10] 18.4% | [11] 26.9% | [12] 26% | [13] 68.4% | [14] 39.3% | [17] 25.5% | [18] 13.9% | [19] 33% | [20] 66.9%

COc1ccc(-c2onc(N)c2-c2cc(OC)c3c(c2)OCO3)cc1
inactive: [1] 29.3% | [2] 13% | [3] 29.5% | [4] 56.7% | [5] 24.8% | [6] 50.1% | [7] 14.3% | [8] 20.1% | [9] 47.5% | [11] 23.9% | [13] 17.7% | [14] 52.8% | [15] 18.6% | [16] 61.4% | [18] 42.7% | [19] 34.7% | [20] 47.4%
active: [10] -0.971% | [12] 7% | [17] 1.27%

NS(=O)(=O)Oc1ccc(NC(=O)C2CCCCCC2)cc1
inactive: [1] 117% | [2] 96.1% | [3] 102% | [4] 103% | [5] 116% | [6] 98.5% | [7] 99% | [8] 98.3% | [9] 100% | [10] 108% | [11] 100% | [12] 108% | [13] 96.1% | [14] 101% | [15] 100% | [16] 96.5% | [17] 101% | [18] 99.7% | [19] 98.8% | [20] 104%

CCN1C(=O)CC(SC2CC(=O)N(CC)C2=O)C1=O (configuration not stated)
inactive: [1] 101% | [2] 82.7% | [3] 97.6% | [4] 105% | [5] 111% | [6] 96.1% | [7] 106% | [8] 100% | [9] 100% | [10] 97.6% | [11] 105% | [12] 79.7% | [13] 97.4% | [14] 95.7% | [15] 102% | [16] 101% | [17] 104% | [18] 102% | [19] 95.2% | [20] 112%

CCOC(=O)c1cc(C(=O)c2cc(OC)cc(OC)c2)n2ncc3ccccc3c12
active: [2] 5.75% | [7] 8.71% | [12] 2.01% | [13] -10% | [15] -13.4% | [19] 9.99%
inactive: [1] 46.4% | [3] 41.9% | [4] 42.9% | [5] 29.1% | [6] 46.9% | [8] 11.5% | [9] 49% | [10] 15.7% | [11] 29.8% | [14] 46.8% | [16] 31.7% | [17] 18.7% | [18] 41.7% | [20] 63%

S=C(SSC(=S)N(c1ccccc1)c1ccccc1)N(c1ccccc1)c1ccccc1
inactive: [1] 109% | [2] 104% | [3] 99% | [4] 114% | [5] 111% | [6] 97.8% | [7] 102% | [8] 109% | [9] 81.7% | [10] 101% | [11] 103% | [12] 96.6% | [13] 100% | [14] 99.4% | [15] 87.9% | [16] 81.9% | [17] 102% | [18] 103% | [19] 95.2%

Nc1nccc(OCCO)n1
inactive: [1] 104% | [2] 99.3% | [3] 108% | [4] 108% | [5] 117% | [6] 101% | [7] 97.5% | [8] 101% | [9] 97.6% | [10] 102% | [11] 98.4% | [12] 88.3% | [13] 89.5% | [14] 101% | [15] 107% | [16] 103% | [17] 99.2% | [18] 106% | [19] 97.5% | [20] 112%

Clc1ccc(C2=NN=C3C(Cc4ccccc4)=Nc4ccccc4N3C2)cc1
inactive: [1] 70.1% | [2] 30.1% | [3] 95.5% | [4] 68.9% | [5] 82.1% | [6] 66.7% | [7] 86.3% | [8] 105% | [9] 104% | [10] 75.8% | [11] 68.6% | [12] 84.6% | [13] 98.5% | [14] 93.3% | [15] 62.1% | [16] 65.1% | [17] 80.3% | [18] 79.6% | [19] 65.2% | [20] 83.4%
